{"source": "paper PMC7862700", "about": "“An all-to-all approach to the identification of sequence-specific readers for epigenetic DNA modifications on cytosine”", "assay_in_all_cases": "DAPPL (digital affinity profiling via proximity ligation, sequencing); 10 mM Tris-HCl pH 7.5, 50 mM NaCl, 1 mM DTT, 4% glycerol, room temperature, 30 min; GST-TFs on glutathione beads, 16-mer random dsDNA library, 0.1% formaldehyde crosslink after washing; high values mean tight binding", "conditions_in_all_cases": "protein: recombinant; tags: N-terminal GST; dsDNA, one strand shown", "key": {"[1]": {"molecular_target": "ETV5 (Homo sapiens, UniProt P41161 1-510)", "sequence (P41161 whole entry, the tested form may be a part)": "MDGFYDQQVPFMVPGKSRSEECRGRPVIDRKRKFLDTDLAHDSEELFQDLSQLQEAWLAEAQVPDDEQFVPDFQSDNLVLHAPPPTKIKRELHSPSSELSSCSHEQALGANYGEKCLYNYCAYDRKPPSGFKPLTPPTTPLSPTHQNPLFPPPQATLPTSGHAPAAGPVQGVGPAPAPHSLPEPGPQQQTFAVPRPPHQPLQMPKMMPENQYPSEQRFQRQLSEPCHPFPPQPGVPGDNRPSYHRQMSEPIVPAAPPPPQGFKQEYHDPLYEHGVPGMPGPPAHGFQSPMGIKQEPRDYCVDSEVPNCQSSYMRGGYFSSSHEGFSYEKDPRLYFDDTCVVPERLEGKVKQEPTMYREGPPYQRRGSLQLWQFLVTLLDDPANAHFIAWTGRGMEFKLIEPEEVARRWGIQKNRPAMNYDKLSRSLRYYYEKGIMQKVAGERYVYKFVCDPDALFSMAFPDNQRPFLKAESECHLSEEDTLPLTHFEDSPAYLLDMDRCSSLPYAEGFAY", "outline": "(§1)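 Pools were built from human transcription factors expressed in yeast as GST fusions, captured on glutathione beads and DNA-barcoded, along with a tag-only sample. Incubation with 200 nmole of a 16-mer random double-stranded DNA library lasted 30 min at room temperature in Tris/NaCl/DTT/glycerol buffer, and was followed by washing, 0.1% formaldehyde crosslinking, proximity ligation, PCR amplification and Illumina NextSeq500 sequencing. Binding signal is the quotient of each hexamer's read frequency for a factor and its frequency for the tag-only sample.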"}, "[2]": {"molecular_target": "T1, ERF (Homo sapiens, UniProt P50548 1-548)", "T1 sequence": "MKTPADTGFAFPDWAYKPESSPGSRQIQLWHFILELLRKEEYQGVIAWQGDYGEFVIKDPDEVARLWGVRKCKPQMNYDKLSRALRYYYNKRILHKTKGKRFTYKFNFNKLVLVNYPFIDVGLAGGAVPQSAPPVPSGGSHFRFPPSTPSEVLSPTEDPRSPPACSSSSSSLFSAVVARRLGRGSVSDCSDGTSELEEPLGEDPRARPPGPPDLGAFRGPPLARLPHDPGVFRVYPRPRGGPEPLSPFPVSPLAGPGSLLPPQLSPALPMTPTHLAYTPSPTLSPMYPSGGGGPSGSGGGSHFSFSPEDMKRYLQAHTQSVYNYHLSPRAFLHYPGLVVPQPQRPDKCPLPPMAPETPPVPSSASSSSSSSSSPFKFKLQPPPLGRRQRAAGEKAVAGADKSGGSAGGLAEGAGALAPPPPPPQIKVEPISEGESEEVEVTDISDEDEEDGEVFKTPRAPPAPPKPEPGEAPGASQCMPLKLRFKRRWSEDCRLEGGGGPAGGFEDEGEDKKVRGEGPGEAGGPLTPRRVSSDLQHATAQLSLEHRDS", "outline": "as §1"}, "[3]": {"molecular_target": "T2, ERG (Homo sapiens, UniProt P11308 1-479)", "T2 sequence": "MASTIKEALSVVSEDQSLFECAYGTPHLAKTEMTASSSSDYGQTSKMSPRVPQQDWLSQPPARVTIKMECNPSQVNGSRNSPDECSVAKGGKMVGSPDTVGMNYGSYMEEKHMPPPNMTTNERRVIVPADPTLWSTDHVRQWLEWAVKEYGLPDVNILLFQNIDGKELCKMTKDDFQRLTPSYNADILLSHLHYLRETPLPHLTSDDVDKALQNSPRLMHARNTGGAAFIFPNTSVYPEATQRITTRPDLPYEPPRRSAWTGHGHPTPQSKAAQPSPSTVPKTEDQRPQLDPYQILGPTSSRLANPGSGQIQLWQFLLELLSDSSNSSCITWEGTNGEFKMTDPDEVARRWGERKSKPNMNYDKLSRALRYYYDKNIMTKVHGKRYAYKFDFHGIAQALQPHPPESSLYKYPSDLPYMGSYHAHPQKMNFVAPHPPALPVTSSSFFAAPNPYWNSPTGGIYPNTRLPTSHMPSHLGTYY", "outline": "as §1"}, "[4]": {"molecular_target": "SPI1 (Homo sapiens, UniProt P17947 1-270)", "outline": "as §1"}, "[5]": {"molecular_target": "SPIB (Homo sapiens, UniProt Q01892 1-262)", "sequence (Q01892 whole entry)": "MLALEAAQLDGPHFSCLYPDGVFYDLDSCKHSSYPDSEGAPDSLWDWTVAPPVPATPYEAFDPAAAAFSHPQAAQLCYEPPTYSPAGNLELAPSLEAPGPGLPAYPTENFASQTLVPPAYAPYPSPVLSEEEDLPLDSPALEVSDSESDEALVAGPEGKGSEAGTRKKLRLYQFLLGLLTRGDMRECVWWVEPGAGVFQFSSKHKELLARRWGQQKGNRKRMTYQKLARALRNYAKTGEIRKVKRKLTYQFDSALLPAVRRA", "outline": "as §1"}, "[6]": {"molecular_target": "T3, ELK4 (Homo sapiens, UniProt P28324-2 1-405)", "T3 sequence": "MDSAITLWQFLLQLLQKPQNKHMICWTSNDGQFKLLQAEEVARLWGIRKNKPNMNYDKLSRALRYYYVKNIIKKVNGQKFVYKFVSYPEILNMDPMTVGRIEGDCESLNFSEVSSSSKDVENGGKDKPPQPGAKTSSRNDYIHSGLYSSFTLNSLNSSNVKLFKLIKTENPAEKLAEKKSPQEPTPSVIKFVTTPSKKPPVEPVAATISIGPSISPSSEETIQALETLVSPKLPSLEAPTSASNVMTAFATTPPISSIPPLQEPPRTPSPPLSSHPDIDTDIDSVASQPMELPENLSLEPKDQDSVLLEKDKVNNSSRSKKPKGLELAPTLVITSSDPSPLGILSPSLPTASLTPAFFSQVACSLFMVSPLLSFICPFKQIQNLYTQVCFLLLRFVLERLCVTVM", "outline": "as §1"}, "[7]": {"molecular_target": "ETV1 (Homo sapiens, UniProt P50549 1-477)", "sequence (P50549 whole entry)": "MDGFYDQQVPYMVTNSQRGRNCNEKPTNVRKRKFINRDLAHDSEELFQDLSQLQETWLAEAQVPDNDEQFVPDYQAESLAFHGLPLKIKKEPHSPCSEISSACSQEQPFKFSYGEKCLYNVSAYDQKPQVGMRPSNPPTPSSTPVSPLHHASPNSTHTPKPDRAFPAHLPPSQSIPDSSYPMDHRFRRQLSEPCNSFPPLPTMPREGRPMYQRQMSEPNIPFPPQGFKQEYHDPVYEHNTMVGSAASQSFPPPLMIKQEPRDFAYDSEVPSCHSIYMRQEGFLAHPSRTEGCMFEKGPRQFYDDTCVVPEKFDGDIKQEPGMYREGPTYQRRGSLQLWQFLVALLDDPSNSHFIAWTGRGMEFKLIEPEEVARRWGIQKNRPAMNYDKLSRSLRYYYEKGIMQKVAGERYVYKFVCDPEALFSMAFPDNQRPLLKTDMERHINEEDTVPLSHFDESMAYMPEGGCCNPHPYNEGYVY", "outline": "as §1"}, "[8]": {"molecular_target": "T4, ETS2 (Homo sapiens, UniProt P15036 1-469)", "T4 sequence": "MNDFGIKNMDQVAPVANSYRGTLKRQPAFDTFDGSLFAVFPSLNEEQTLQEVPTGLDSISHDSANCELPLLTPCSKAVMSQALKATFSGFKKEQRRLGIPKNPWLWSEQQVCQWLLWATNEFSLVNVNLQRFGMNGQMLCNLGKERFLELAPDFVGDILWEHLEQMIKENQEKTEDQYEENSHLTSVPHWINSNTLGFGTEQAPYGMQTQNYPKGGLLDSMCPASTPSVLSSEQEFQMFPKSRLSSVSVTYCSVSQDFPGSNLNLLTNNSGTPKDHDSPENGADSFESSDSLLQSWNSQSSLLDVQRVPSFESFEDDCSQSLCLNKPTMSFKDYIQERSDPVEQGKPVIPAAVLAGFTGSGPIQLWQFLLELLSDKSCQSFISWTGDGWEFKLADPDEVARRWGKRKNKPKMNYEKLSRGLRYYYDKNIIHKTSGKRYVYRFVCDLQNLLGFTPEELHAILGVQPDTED", "outline": "as §1"}, "[9]": {"molecular_target": "T5, ETV7 (Homo sapiens, UniProt Q9Y603 1-341)", "T5 sequence": "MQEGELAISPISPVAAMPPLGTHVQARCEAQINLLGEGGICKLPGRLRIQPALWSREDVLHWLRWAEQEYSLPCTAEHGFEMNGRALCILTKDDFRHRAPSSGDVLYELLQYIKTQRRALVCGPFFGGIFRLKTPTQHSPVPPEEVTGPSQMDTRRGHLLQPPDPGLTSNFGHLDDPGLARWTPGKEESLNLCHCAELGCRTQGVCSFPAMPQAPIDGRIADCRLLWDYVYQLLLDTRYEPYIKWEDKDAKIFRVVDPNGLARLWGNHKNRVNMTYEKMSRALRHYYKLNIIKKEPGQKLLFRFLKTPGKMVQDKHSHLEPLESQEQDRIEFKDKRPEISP", "outline": "as §1"}, "[10]": {"molecular_target": "T6, ETV3 (Homo sapiens, UniProt P41162-2 1-143)", "T6 sequence": "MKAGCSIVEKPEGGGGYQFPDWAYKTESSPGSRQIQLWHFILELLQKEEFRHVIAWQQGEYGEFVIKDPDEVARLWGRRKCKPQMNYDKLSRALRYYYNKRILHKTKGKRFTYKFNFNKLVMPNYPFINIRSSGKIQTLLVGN", "outline": "as §1"}, "[11]": {"molecular_target": "ETV6 (Homo sapiens, UniProt P41212 1-452)", "sequence (P41212 whole entry)": "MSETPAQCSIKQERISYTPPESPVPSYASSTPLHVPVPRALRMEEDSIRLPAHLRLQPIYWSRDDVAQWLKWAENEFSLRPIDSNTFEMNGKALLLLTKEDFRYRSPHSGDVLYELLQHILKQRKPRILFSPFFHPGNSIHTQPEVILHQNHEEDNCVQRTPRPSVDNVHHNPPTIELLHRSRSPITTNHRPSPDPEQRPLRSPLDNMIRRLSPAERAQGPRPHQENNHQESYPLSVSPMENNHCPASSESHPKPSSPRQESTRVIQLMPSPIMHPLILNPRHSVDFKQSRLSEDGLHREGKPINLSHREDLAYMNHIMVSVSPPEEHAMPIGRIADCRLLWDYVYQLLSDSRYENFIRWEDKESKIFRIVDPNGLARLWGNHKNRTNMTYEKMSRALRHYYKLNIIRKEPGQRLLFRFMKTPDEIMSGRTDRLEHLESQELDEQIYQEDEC", "outline": "as §1"}, "[12]": {"molecular_target": "ELF1 (Homo sapiens, UniProt P32519 1-619)", "sequence (P32519 whole entry)": "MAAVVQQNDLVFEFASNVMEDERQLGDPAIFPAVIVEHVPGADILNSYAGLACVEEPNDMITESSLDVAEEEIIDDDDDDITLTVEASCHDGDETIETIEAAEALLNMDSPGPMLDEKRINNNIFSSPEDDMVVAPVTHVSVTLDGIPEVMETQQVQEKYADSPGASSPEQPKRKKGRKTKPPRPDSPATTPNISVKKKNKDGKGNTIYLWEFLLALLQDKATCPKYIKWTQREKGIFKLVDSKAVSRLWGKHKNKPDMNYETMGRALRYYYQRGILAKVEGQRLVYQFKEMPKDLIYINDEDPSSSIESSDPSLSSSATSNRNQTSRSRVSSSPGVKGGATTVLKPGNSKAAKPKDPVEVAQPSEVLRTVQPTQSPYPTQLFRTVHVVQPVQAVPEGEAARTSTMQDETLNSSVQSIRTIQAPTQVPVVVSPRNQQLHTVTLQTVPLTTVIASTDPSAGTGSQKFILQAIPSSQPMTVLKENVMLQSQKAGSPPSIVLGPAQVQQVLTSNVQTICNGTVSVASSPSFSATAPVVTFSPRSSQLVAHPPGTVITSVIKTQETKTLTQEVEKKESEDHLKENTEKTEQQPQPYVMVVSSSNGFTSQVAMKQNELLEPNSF", "outline": "as §1"}, "[13]": {"molecular_target": "T7, EHF (Homo sapiens, UniProt Q9NZC4 1-300)", "T7 sequence": "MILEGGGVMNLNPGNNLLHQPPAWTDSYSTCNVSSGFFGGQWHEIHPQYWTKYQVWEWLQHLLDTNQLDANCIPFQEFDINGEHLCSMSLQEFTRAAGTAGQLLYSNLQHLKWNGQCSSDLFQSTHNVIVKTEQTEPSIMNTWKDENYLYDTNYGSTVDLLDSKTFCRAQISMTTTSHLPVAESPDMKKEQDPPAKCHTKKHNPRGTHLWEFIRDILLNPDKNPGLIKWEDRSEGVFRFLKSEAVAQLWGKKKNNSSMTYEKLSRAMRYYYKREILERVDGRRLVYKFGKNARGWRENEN", "outline": "as §1"}, "[14]": {"molecular_target": "T8, FEV (Homo sapiens, UniProt Q99581 1-238)", "T8 sequence": "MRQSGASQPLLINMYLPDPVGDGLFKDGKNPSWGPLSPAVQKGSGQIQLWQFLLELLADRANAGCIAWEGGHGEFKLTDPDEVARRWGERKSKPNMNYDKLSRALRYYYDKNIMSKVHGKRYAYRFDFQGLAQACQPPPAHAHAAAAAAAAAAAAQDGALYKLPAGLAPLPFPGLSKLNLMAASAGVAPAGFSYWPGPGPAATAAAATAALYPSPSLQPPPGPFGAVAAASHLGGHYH", "outline": "as §1"}, "[15]": {"molecular_target": "T9, ELF3 (Homo sapiens, UniProt P78545 1-371)", "T9 sequence": "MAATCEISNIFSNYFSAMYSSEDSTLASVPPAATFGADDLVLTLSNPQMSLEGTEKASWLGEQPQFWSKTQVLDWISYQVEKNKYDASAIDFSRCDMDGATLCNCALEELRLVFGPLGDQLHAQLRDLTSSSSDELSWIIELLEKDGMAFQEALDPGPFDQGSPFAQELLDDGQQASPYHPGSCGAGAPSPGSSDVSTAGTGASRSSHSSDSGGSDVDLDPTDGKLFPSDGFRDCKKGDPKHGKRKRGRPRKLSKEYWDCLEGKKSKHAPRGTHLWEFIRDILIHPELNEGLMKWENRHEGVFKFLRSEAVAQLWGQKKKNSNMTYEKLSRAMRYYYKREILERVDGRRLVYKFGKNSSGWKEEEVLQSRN", "outline": "as §1"}}}
{"sequence": "CATAAG", "values": [{"measurement": "binding signal", "setting": "[1]", "result": "1 fold enrichment (6-mer frequency, TF over GST control)"}, {"measurement": "binding signal", "setting": "[2]", "result": "1 fold enrichment (6-mer frequency, TF over GST control)"}]}
{"sequence": "TGGAAG", "values": [{"measurement": "binding signal", "setting": "[3]", "result": "1.05 fold enrichment (6-mer frequency, TF over GST control)"}, {"measurement": "binding signal", "setting": "[4]", "result": "1.08 fold enrichment (6-mer frequency, TF over GST control)"}, {"measurement": "binding signal", "setting": "[5]", "result": "1.11 fold enrichment (6-mer frequency, TF over GST control)"}, {"measurement": "binding signal", "setting": "[1]", "result": "1.03 fold enrichment (6-mer frequency, TF over GST control)"}, {"measurement": "binding signal", "setting": "[6]", "result": "1.06 fold enrichment (6-mer frequency, TF over GST control)"}, {"measurement": "binding signal", "setting": "[7]", "result": "1.02 fold enrichment (6-mer frequency, TF over GST control)"}, {"measurement": "binding signal", "setting": "[8]", "result": "1.01 fold enrichment (6-mer frequency, TF over GST control)"}, {"measurement": "binding signal", "setting": "[9]", "result": "1.13 fold enrichment (6-mer frequency, TF over GST control)"}, {"measurement": "binding signal", "setting": "[10]", "result": "1.07 fold enrichment (6-mer frequency, TF over GST control)"}, {"measurement": "binding signal", "setting": "[11]", "result": "1.19 fold enrichment (6-mer frequency, TF over GST control)"}]}
{"sequence": "TGGAAC", "values": [{"measurement": "binding signal", "setting": "[3]", "result": "1.02 fold enrichment (6-mer frequency, TF over GST control)"}, {"measurement": "binding signal", "setting": "[12]", "result": "1 fold enrichment (6-mer frequency, TF over GST control)"}, {"measurement": "binding signal", "setting": "[13]", "result": "1.04 fold enrichment (6-mer frequency, TF over GST control)"}, {"measurement": "binding signal", "setting": "[5]", "result": "1.04 fold enrichment (6-mer frequency, TF over GST control)"}, {"measurement": "binding signal", "setting": "[14]", "result": "1.02 fold enrichment (6-mer frequency, TF over GST control)"}, {"measurement": "binding signal", "setting": "[1]", "result": "1.05 fold enrichment (6-mer frequency, TF over GST control)"}, {"measurement": "binding signal", "setting": "[15]", "result": "1.05 fold enrichment (6-mer frequency, TF over GST control)"}, {"measurement": "binding signal", "setting": "[7]", "result": "1.04 fold enrichment (6-mer frequency, TF over GST control)"}]}
